# Experimental data: PubChem BioAssay (NCI)
# The panel holds about 79,000 compounds, 15% with a hit somewhere; the sample as a whole holds those more often. Unmarked numbers belong to inactive results. Calls of active or inactive are those of the source. No stated cut-off is given here; in the data, active means growth inhibition above about 70%; inactive means the rest.
# Experiments:
# [1] = NCI Yeast Anticancer Drug Screen. Data for the rad50 strain (AID 155);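 further: 0% = growth of vehicle-only cultures of the same strain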; conditions: S. cerevisiae rad50 strain growth inhibition; at 50.0 µM; active compounds read high
# How it was run: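 Relative growth inhibition (compound vs vehicle) was measured in yeast with a defined repair-gene alteration.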
# [2] = NCI Yeast Anticancer Drug Screen. Data for the mec2-1 strain (AID 157); conditions: S. cerevisiae mec2-1 strain, at 50.0 µM, active compounds read high
# How it was run: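 Compounds were applied to mec2-1 yeast cells. Their growth was then compared with that of vehicle-treated cultures to give growth inhibition.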
# [3] = NCI Yeast Anticancer Drug Screen. Data for the sgs1 mgt1 strain (AID 161);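 further: 0% = growth of cultures given vehicle only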; conditions: S. cerevisiae sgs1 mgt1 strain, at 50.0 µM, active compounds read high
# How it was run: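 Yeast cells carrying a defined DNA-repair defect were exposed to test compounds. Growth inhibition was measured relative to vehicle-treated controls.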
# [4] = NCI Yeast Anticancer Drug Screen. Data for the cln2 rad14 strain (AID 165);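 further: 0% = growth equal to vehicle treated cultures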; conditions: S. cerevisiae cln2 rad14 strain, at 50.0 µM, active compounds read high
# How it was run: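 Strain: cln2 rad14 yeast, altered in cell cycle control and DNA damage repair. Read-out: growth inhibition vs vehicle.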
# [5] = NCI Yeast Anticancer Drug Screen. Data for the bub3 strain (AID 167); conditions: S. cerevisiae bub3 mutant strain, at 50.0 µM, active compounds read high
# How it was run: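 Screening used yeast with an engineered genetic alteration affecting cell cycle control. Compound-exposed cultures were compared with vehicle cultures, and reduced growth was taken as inhibition.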
# [6] = NCI Yeast Anticancer Drug Screen. Data for the mlh1 rad18 strain (AID 175); conditions: S. cerevisiae mlh1 rad18 strain growth inhibition; at 50.0 µM; active compounds read high
# How it was run: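 A repair-deficient yeast strain is exposed to test compound, and growth is scored relative to vehicle-treated controls.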
SMILES,growth inhibition [1],growth inhibition [2],growth inhibition [3],growth inhibition [4],growth inhibition [5],growth inhibition [6]
Cc1cc(=O)[nH]cn1,0.25%,6.2%,-7.2%,7.45%,19.8%,-4.9%
CCN(CC)CCNCc1c[nH]c(=S)[nH]c1=O,-7.25%,-1%,-19.4%,-1.05%,1.35%,-9.45%
O=C(CNC(=O)C(CSC(c1ccccc1)(c1ccccc1)c1ccccc1)NC(=O)OCc1ccccc1)OCc1ccccc1[N+](=O)[O-] (stereo not drawn),4.9%,8.85%,-4.15%,-7.95%,-7.05%,20.1%
COc1cc(Cl)ccc1NC(=O)COc1ccc(Cl)cc1,4.55%,0.5%,-12.8%,-3.6%,20%,-17.1%
CCOC(=O)CC(=O)C1CCC2C3CC=C4CC(O)CCC4(C)C3CCC12C (stereo not drawn),36.5%,8.3%,47.4%,25.9%,2.1%,33.9%
CC(=O)Nc1ccc2c(c1)CCCC2,5.75%,-4.45%,-0.8%,-71.6%,-2.95%,-16.4%
C/C(CC(=O)N1CCCCC1)=N\NC(N)=S,-6.95%,-9.45%,-18.9%,-10.5%,2.2%,-18.2%
CC[N+](C)(CC)CCl,-49.2%,-17.9%,-20.8%,-45.4%,7.6%,-1.65%
Cc1ccc(C2=CSc3ccccc3N2)cc1,24.8%,38%,45.6%,-13.9%,62.5%,29.2%
Cc1ccccc1NC(=S)NC(=O)c1ccccc1,30.9%,19.2%,62.8%,-34.8%,64%,48.2%
Cc1ccc(Cl)cc1N=C=S,-22%,-18.8%,6%,-4.6%,-38.4%,-11.2%
O=C(N[C@@H](CCl)[C@H](Cl)c1ccc([N+](=O)[O-])cc1)c1ccc([N+](=O)[O-])o1,85.3% (active),76.2% (active),93.3% (active),83.7% (active),87.3% (active),92.8% (active)
[N-]=[N+]=NC(c1ccccc1)S(=O)c1ccccc1 (stereo not drawn),98.1% (active),98.5% (active),95.8% (active),48%,96.3% (active),91% (active)
CCCCCCCCCCCCOc1ccc(Sc2ccc([N+](=O)[O-])cc2)cc1,30.2%,2.55%,35.1%,-34.3%,5.1%,25.8%
O=c1[nH]c(=O)n(C2CC(O)C(CO)O2)c2ncncc12 (stereo not drawn),-0.85%,-0.3%,4.45%,2.15%,-10.1%,-57.1%
N#Cc1cnc(=S)n(-c2cc(C(F)(F)F)cc(C(F)(F)F)c2)c1N,5.7%,-10.9%,15.9%,11.7%,8.85%,11.5%
Cc1ccc(/C=N/NC(=O)c2ccccc2NC(=O)c2ccccc2)cc1,57.4%,80.6% (active),85.4% (active),62%,70.8% (active),69.8%
OC(c1cccc(OCc2ccccc2)c1)c1ccccn1 (stereo not drawn),4.95%,-6.6%,2.15%,-20.9%,2.15%,2%
